Screening results deposited in PubChem BioAssay by several laboratories.
tim23-1 inh: growth inhibitors of tim23-1 mutant yeast, primary screen, luminescence, uHTS; S. cerevisiae tim23-1 growth, BacTiter-Glo luminescence, 24 h; inhibition, % at 20 µM; actives 1.3% (n = 330,000);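 active means growth inhibition of the mutant yeast at or above 50%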;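 further: temperature-sensitive mutant grown at 25 °C; plate controls were DMSO-treated mutant yeast for no effect and medium wells lacking yeast for full effect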
TIM10 inh: growth inhibitors of isogenic TIM10 control yeast, primary screen, counter-screen for tim10-1 yeast inhibitor project, luminescence, uHTS. S. cerevisiae TIM10 strain growth, BacTiter-Glo luminescence, 24 h. inhibition, % at 10 µM. actives 1.4% (n = 330,000);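 active means inhibition of 40% or more at the single tested concentration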;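 further: wild-type TIM10 isogenic control strain grown at permissive 25 °C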
tim10-1 inh: growth inhibitors of tim10-1 mutant yeast, primary screen, luminescence, uHTS; actives 2.2% (n = 330,000); S. cerevisiae tim10-1 ts strain growth, BacTiter-Glo, 24 h; AID 463190, 2010; inhibition, % at 20 µM;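 active means inhibition of at least 40%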;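 further: mutant grown at 25 °C; 0% = DMSO wells with yeast and 100% = wells holding no yeast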
NLRP3 yeast inh: NALP3 inflammasome inhibitors in reconstituted yeast, primary screen, luminescence, uHTS; Yeast reconstituted NLRP3/ASC/caspase-1, beta-gal luminescence, 24 h; inhibition, % at 10 µM; actives 0.39% (n = 330,000);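 active means inhibition of 50% or more; inactive means inhibition below 50%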;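 further: plate controls were induced DMSO wells for no effect and uninduced yeast grown without galactose for full effect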
NALP1 inh: NALP1 inflammasome inhibitors in reconstituted yeast, colorimetric, S. cerevisiae, triplicate retest. AID 2071, 2009. inhibition, % at 10 µM. S. cerevisiae NALP1/ASC/caspase-1 growth, X-gal OD620, 72 h. actives 0.61% (n = 280,000); in the data active means inhibition mostly above about 24%, no sharp cut-off; inactive means mostly below about 32%
PfHsp90 set2: growth inhibition of PfHsp90-expressing yeast, primary screen, antimalarial PfHsp90 inhibitor project, S. cerevisiae, BacTiter-Glo luminescence, single point, set 2. BacTiter-Glo ATP, 48 h; yeast lacking PDR1 and PDR3 efflux regulators. inhibition, % at 9.4 µM. actives 0.32% (n = 310,000);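 active means every replicate shows inhibition above about 80%, whatever the replicate mean, limit read from the data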;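 further: 0% = DMSO neutral controls and 100% = 20 µM radicicol positive controls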
tim10-1 confirm: growth inhibitors of tim10-1 mutant yeast, confirmation, single concentration, luminescence, S. cerevisiae | shares compounds with tim10-1 inh | S. cerevisiae tim10-1 ts strain growth, BacTiter-Glo, 24 h | inhibition, % at 20 µM | actives 56% (n = 7,400) | AID 463213, 2010;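 active means inhibition of yeast growth at or above a set limit in either of two repeat tests at 20 µM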;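 further: tim10-1 mutant grown at permissive 25 °C to find synthetic lethal compounds; 0% = DMSO yeast wells and 100% = medium wells without yeast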
tim10 confirm: growth inhibitors of wild-type TIM10 yeast, confirmation, counter-screen for tim10-1 synthetic lethality project, single concentration, luminescence, S. cerevisiae; shares compounds with TIM10 inh; S. cerevisiae tim10 strain growth, BacTiter-Glo luminescence, 24 h; inhibition, % at 10 µM; actives 63% (n = 4,600); AID 463215, 2010;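 active means inhibition of yeast growth at or above a set limit in either of two replicates at 10 µM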;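 further: this counterscreen used the strain with wild-type TIM10; 0% = yeast with DMSO and 100% = medium wells lacking yeast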
tim23-1 conf: tim23-1 mutant yeast growth inhibitors, confirmation, luminescence, single concentration | shares compounds with tim23-1 inh | S. cerevisiae tim23-1 growth, BacTiter-Glo luminescence, 24 h | inhibition, % at 20 µM | actives 83% (n = 4,400);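 active means inhibition above about 39% in either of two replicate wells at 20 µM, limit read from the data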;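 further: temperature-sensitive tim23-1 mutant grown at 25 °C; 0% = DMSO wells with yeast and 100% = medium wells without yeast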
Numbers without * were called inactive; · = not tested or not shown. Only some compounds are listed: those with a hit (about 4.2% of all), similar ones and a draw of the others.

SMILES | tim23-1 inh | TIM10 inh | tim10-1 inh | NLRP3 yeast inh | NALP1 inh | PfHsp90 set2 | tim10-1 confirm | tim23-1 conf | others
Cc1[nH][nH]c(=O)c1C(c1ccc(-c2ccc(F)cc2)o1)c1c(C)[nH][nH]c1=O | 85* | -43 | 51* | -7 | -14 | 8 | 13 | 60*
CC(C)(C)NC(=O)NC(=O)CN1CCN(S(=O)(=O)c2ccc3c(c2)OCCO3)CC1 | 14 | 16 | 0 | 8 | · | 19 | · | ·
N#C/C(=C\c1cccnc1)C(=O)Nc1cccc(Cl)c1 | 85* | 50* | 48* | 10 | -4 | 20 | 34* | 78* | tim10 confirm=24
CN(Cc1ccccc1)C(=S)NC(=O)c1ccc(-c2ccccc2)cc1 | 6 | 8 | 11 | 22 | 4 | 1 | · | ·
CC1(S(=O)(=O)O)CC(=O)c2ccccc2C1=O (centres undefined) | 67* | 32 | 41* | -7 | 13 | -13 | 28 | 63*
O=C(NC(=S)Nc1cccc2cc(O)ccc12)c1ccccc1Br | 51* | 15 | 46* | 37 | -4 | 5 | 21 | 49*
CC(C)(C)c1cc(-c2nc(N)nc(N)n2)cc(C(C)(C)C)c1 | 64* | 42* | 51* | 12 | 17 | 26 | 49* | 61* | tim10 confirm=-11
Cc1c(C(=O)NCCCN2CCCC2=O)oc2ccc(S(=O)(=O)N3CCOCC3)cc12 | 10 | -5 | 2 | 15 | 8 | -28 | · | ·
CC1(c2cccc(Br)c2)NC(=O)N(CC(=O)Nc2ccc(S(N)(=O)=O)cc2)C1=O (centres undefined) | -13 | 2 | -34 | 14 | 6 | -9 | · | ·
CCOC(=O)C1CCN(C(c2cccnc2)c2c(NC(=O)c3ccco3)sc(C)c2C)CC1 (centres undefined) | 2 | -6 | 6 | 13 | 13 | 53 | · | ·
O=C(CCN1CCCCCC1)c1ccccc1 | 10 | -2 | 18 | 20 | 5 | -3 | · | ·
CCOc1cc(/C=C2/NC(=O)N(Cc3ccccc3F)C2=O)ccc1O | 15 | 13 | 33 | 8 | 4 | 8 | · | ·
COc1ccccc1-n1cnc2cc(NCc3cccs3)ccc21 | 56* | 45* | 45* | 18 | -7 | 30 | 27 | 71* | tim10 confirm=-18
c1cncc(-c2nnc3sc(C4CCCCC4)nn23)c1 | 6 | 10 | 10 | -23 | -17 | -18 | · | ·
Cc1ccc(NCc2nc3ccccc3n2CCOc2ccccc2)cc1 | 57* | 17 | 44* | 23 | 27 | -5 | 30 | 74*
COc1ccc2nc(NC(=O)c3ccoc3C)sc2c1 | 55* | 47* | 58* | 35 | · | 54 | 59* | 61* | tim10 confirm=32*
Cc1ccc(C)c(NC(=S)NCc2ccccc2)c1 | 31 | -1 | 10 | 12 | -24 | 7 | · | ·
Cc1cccc2c1NC(=O)C21N2CCCC2C(C(=O)c2ccc3ccccc3c2)C12C(=O)Nc1ccccc12 (centres undefined) | 51* | 43* | 46* | 9 | · | · | 71* | 57* | tim10 confirm=66*
O=C(CCC1CCCC1)NNC(=O)c1ccccc1O | 26 | 10 | -1 | 15 | · | · | · | ·
